These results are taken from PubChem BioAssay (Tox21).

SMILES strings stand for the structures. Unmarked numbers belong to inactive results. Inconclusive results are not listed. Active and inactive are the calls of the source. Unless noted, calls follow the shape of the dose curve; as a rule, active = well fitted curve in the direction sought with a large enough effect in the repeat runs; inconclusive = weak or mixed curves; inactive = no such curve, though single readings can be large; an effect the other way counts as inactive or inconclusive.

Experiment [1] is described as follows: qHTS assay to identify small molecule antagonists of the estrogen receptor alpha (ER-alpha) signaling pathway using the BG1 cell line in the presence of 0.1 nM 17-beta-estradiol - cell viability counter screen (AID 1259241). Also: nearly all actives have a fitted effect of over 40% in size. The essentials: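 CellTiter-Fluor read (30 min, 37C) on ER-alpha/ERE-luc VM7Luc4E2 cells; 22 hr compound treatment; agonist 0.1 nM E2 final; same-well multiplex.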

A short description of experiment [2]: qHTS assay to identify small molecule antagonists of the androgen receptor (AR) signaling pathway using the MDA cell line in the presence of 0.5 nM R1881 - cell viability counter screen (AID 1259242). Also: nearly all actives have a fitted effect of over 45% in size. In outline: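 qHTS format. MDA-kb2 (MMTV-luc, AR/GR responsive) + cpd + 0.5 nM R1881 final, 16 hr 37C/0% CO2 → CellTiter-Fluor 30 min → fluorescence intensity.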

Experiment [3] concerns the target Estrogen receptor (Homo sapiens) (UniProt P03372). The experiment in a line: qHTS assay to identify small molecule antagonists of the estrogen receptor alpha (ER-alpha) signaling pathway using the BG1 cell line in the presence of 0.1 nM 17-beta-estradiol (AID 1259244). Also: nearly all actives have a fitted effect of over 50% in size. The essentials: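 Reporter is a stably transfected luciferase under four estrogen responsive elements in VM7Luc4E2 cells expressing native full-length ER-alpha; inhibition of 0.1 nM (final) 17beta-estradiol-driven signal over 22 h is read by luminescence.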
Background: qHTS replaces the single test concentration by a dilution series.

Experiment [4] in a line: qHTS assay to identify small molecule HDAC inhibitors (AID 1259364).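 Also: wild-type HCT-116 cells with endogenous class I/II HDAC activity; top concentration of the series differs between compounds; nearly all actives have a fitted effect of over 45% in size.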 In outline:
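Quantitative high-throughput format: overnight-seeded HCT-116 cells got compounds for 2 hr at 37C; HDAC-Glo I/II reagent added, 30 min RT, luminescence measured.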

Experiment [5] in a line: qHTS assay to identify small molecule HDAC inhibitors - cell viability counter screen (AID 1259365). Also: series mostly up to about 92 µM; nearly all actives have a fitted effect of over 50% in size. The essentials: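 To flag cytotoxic hits, 1,500 wild-type HCT-116 cells per well, plated the day before, receive test compounds for 2hr at 37 C before CellTiter-Glo reagent and a luminescence read.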
A short description of experiment [6]: qHTS assay to identify small molecule agonists of the sonic hedgehog signaling (Shh) pathway - cell viability counter screen (AID 1259366). Also: nearly all actives have a fitted effect of over 50% in size. Also: potency is read from the fitted curve at half-maximal effect. The essentials:
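Fluorescence from CellTiter-Fluor reports live cells in this counter screen. NIH/3T3-derived Gli1-Luc reporter cells receive test compounds for 24hr at 37C; reagent goes in at 23hr.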

Experiment [7] can be described thus: qHTS assay to identify small molecule antagonists of the sonic hedgehog signaling (Shh) pathway - cell viability counter screen (AID 1259367). Also: nearly all actives have a fitted effect of over 55% in size. Also: potency is read from the fitted curve at half-maximal effect. In outline:
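CellTiter-Fluor signal in conditioned medium-stimulated 3T3 Gli1-Luc cells, 23 hr compound exposure, 37C.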

A short description of experiment [8]: qHTS assay to identify small molecule antagonists of the sonic hedgehog signaling (Shh) pathway (AID 1259369; calls by dose curve; also: nearly all actives have a fitted effect of over 45% in size; also: potency is read from the fitted curve at half-maximal effect). The essentials: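 Stable Gli1-Luc reporter NIH/3T3 clone; quantitative HTS in stimulated mode with conditioned medium. Luminescence measured after 24hr compound treatment at 37 C.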
The target in experiment [9] is Estrogen receptor beta (Homo sapiens) (UniProt Q92731). The experiment in a line: qHTS assay to identify small molecule agonists of the estrogen receptor beta (ER-beta) signaling pathway (AID 1259377; active = well fitted activation curve with a large enough effect in the signal ratio in the repeat runs, not every such curve was filed as active; the % refers to the signal ratio). The essentials: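 Screening used GripTite ER-beta-UAS-bla cells held in 2% charcoal-stripped FBS medium. After overnight (16 hr) compound incubation at 37C, beta-lactamase activity was detected with a FRET substrate by fluorescence.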

A short description of experiment [10]: qHTS assay to identify small molecule agonists of the androgen receptor (AR) signaling pathway in the presence of an antagonist - cell viability counter screen (AID 1259379).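 Also: MDA-kb2 human breast cancer cells carrying an MMTV luciferase reporter; series mostly up to about 92 µM; nearly all actives have a fitted effect of over 25% in size.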 In outline: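 Nilutamide-containing (3.0uM final) MDA-kb2 cultures, 3,000 cells/well, were treated with compounds across 15 concentrations. After 16 hr at 37C with no CO2, cell viability was determined by CellTiter-Fluor fluorescence in the luciferase assay wells.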

Experiment [11] is described as follows: qHTS assay to identify small molecule agonists or antagonists of the thyroid stimulating hormone receptor (TSHR) signaling pathway - wild type cell line counter screen (AID 1259384; calls by dose curve). The essentials:
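Counter screen in untransfected Hek293: compounds (15-point titration, triplicate) plus phosphodiesterase inhibitor Ro20-1724 added after 18 h plating; 30 min RT. Intracellular cAMP via competitive d2/cryptate immunoassay, 1 h incubation.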

In experiment [12] the target is Thyrotropin receptor (Homo sapiens) (UniProt P16473). The experiment in a line: qHTS assay to identify small molecule antagonists of the thyroid stimulating hormone receptor (TSHR) signaling pathway (AID 1259385; calls by dose curve; also: nearly all actives have a fitted effect of over 20% in size). In outline: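 Antagonist mode: compound-treated TSHR-expressing HEK293 cells were stimulated with 1.5 ng/mL TSH (final) in presence of Ro20-1724 for 30 min at RT. HTRF cAMP detection after 1 h; each compound tested at 15 concentrations, triplicate.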

A short description of experiment [13]: qHTS assay to identify small molecule phospholipidosis (PLD) inducers (AID 1259344; active = well fitted curve in the direction sought with a large enough effect; an effect the other way counts as inactive or inconclusive). In outline: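 Accumulated phospholipid, stained red by LipidTOX during 24 h compound treatment of HepG2 cells at 37 C, is quantified from images as pit number and intensity, normalised per cell using Hoechst-stained nuclei.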
Experiment [14] in a line: qHTS assay to identify small molecule agonists of the sonic hedgehog signaling (Shh) pathway (AID 1259368; calls by dose curve;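 also: NIH/3T3-derived 3T3Gli1-Luc cells carrying a stable Gli1-driven firefly luciferase reporter; series mostly up to about 92 µM; nearly all actives have a fitted effect of over 15% in size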). In outline: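 Quantitative high-throughput format using a Gli1-driven firefly luciferase reporter line derived from NIH/3T3 cells. After a 24 hr compound treatment at 37 C and 5% CO2, luminescence reported Gli1 response element activity.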
The target in experiment [15] is Estrogen receptor beta (Homo sapiens) (UniProt Q92731). The experiment in a line: qHTS assay to identify small molecule antagonists of the estrogen receptor beta (ER-beta) signaling pathway (AID 1259378; active = well fitted inhibition curve with a large enough effect in the signal ratio in the repeat runs, not every such curve was filed as active; the % refers to the signal ratio; also: potency is read from the fitted curve at half-maximal effect). The essentials:
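Antagonist mode: compounds added to beta-lactamase reporter HEK293T ER-beta-UAS cells stimulated with E2 (1nM final), 16 hr at 37C. LiveBLAzer B/G FRET substrate, 2 hours room temperature, fluorescence read-out.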

Experiment [16] in a line: qHTS assay to identify small molecule agonists of the estrogen receptor beta (ER-beta) signaling pathway - cell viability counter screen (AID 1259380). Also: nearly all actives have a fitted effect of over 30% in size. Also: potency is read from the fitted curve at half-maximal effect. The essentials: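 Steps: plate ER-beta-UAS-bla HEK293T cells, rest 6 hr; add compounds in DMSO; incubate 16 hr at 37C, 5% CO2; add FRET substrate 2 hr; add CellTiter-Glo, wait 30 min at room temperature; read luminescence.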

Experiment [17] is described as follows: qHTS assay to identify small molecule antagonists of the estrogen receptor beta (ER-beta) signaling pathway - cell viability counter screen (AID 1259382). Also: series mostly up to about 92 µM; nearly all actives have a fitted effect of over 55% in size. In outline: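 Viability is scored by CellTiter-Glo luminescence (30 min, room temperature) in ER-beta-UAS-bla HEK293T wells already read for reporter fluorescence. Compound exposure lasts 16 hr at 37C alongside 1nM 17-beta-estradiol in charcoal-stripped serum medium.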

Experiment [18] addresses Estrogen receptor (Homo sapiens) (UniProt P03372). The experiment in a line: qHTS assay to identify small molecule agonists of the estrogen receptor alpha (ER-alpha) signaling pathway in the presence of an antagonist (AID 1259383; calls by dose curve; also: top concentration of the series differs between compounds; nearly all actives have a fitted effect of over 15% in size). The essentials: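 Readout was ERE-driven luciferase luminescence in VM7Luc4E2 cells, which express full-length ER-alpha endogenously. Compounds were tested at 15 concentrations for 22hr alongside 10.0nM ICI-182,780 (final concentration).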

Chain of Estrogen receptor (Homo sapiens) (P03372 whole entry, looked up): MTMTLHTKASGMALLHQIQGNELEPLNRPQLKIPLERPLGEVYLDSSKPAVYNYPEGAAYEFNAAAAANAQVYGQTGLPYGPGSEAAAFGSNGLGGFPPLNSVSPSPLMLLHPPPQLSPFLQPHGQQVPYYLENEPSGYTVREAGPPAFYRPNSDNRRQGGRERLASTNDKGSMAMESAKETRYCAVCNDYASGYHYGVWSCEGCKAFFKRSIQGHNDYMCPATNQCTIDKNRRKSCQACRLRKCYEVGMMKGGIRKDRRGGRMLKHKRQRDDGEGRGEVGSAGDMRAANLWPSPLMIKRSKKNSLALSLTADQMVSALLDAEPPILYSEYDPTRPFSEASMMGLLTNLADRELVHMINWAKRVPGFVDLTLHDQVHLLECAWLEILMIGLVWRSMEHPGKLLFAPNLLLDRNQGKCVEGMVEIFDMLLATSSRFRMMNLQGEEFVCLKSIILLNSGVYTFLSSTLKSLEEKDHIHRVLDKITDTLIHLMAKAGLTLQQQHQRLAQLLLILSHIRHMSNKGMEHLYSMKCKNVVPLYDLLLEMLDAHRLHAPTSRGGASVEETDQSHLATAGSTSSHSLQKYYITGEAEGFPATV
Chain of Thyrotropin receptor (Homo sapiens) (P16473 whole entry, looked up): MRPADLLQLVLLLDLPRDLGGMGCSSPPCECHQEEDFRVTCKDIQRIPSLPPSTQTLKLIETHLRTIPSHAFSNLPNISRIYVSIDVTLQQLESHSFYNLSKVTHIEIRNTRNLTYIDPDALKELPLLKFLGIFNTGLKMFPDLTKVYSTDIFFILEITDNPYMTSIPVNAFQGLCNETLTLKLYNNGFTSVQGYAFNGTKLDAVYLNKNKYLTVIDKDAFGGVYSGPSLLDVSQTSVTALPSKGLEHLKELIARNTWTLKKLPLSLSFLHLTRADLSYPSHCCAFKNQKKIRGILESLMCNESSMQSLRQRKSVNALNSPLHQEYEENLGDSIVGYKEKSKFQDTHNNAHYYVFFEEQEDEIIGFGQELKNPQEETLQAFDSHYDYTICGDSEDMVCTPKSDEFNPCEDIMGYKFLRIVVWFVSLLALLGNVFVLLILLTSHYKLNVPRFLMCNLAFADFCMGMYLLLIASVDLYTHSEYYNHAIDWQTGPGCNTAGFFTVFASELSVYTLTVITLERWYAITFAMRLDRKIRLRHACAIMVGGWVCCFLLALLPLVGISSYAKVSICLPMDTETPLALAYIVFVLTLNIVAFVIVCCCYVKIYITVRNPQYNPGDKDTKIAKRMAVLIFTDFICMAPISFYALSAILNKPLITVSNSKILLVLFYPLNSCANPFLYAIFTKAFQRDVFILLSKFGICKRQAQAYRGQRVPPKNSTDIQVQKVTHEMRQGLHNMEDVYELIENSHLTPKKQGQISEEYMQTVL
Chain of Estrogen receptor beta (Homo sapiens) (Q92731 whole entry, looked up): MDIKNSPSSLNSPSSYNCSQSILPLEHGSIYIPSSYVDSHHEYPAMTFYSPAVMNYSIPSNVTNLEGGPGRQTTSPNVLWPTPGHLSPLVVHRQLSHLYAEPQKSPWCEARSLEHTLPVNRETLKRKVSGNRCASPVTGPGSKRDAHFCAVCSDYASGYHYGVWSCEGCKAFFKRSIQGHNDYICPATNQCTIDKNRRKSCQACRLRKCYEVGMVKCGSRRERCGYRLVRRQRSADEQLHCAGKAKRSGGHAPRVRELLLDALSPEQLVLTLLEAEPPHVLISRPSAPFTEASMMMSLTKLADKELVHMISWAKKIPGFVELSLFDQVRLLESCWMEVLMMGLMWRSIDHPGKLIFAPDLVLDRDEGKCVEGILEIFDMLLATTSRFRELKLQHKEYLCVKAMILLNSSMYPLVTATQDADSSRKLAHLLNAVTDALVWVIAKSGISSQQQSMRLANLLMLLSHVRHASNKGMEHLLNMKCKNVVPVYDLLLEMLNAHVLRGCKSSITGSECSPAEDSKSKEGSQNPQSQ

For the molecule `CCCCOC(=O)/C=C\C(=O)OCCCC`, the Potency result in [1], in [2], in [3], in experiment [4], in experiment [6] and in experiment [7] was “inactive” throughout. For the same molecule, the Potency entry in experiment [8], in [9], in experiment [10], in experiment [11] and in experiment [12] was “inactive” throughout. Besides, in experiment [5], the outcome was inactive.
For the molecule `Cn1c(NCCN(CCO)CCCc2ccc([N+](=O)[O-])cc2)cc(=O)n(C)c1=O`, the Potency entry in experiment [1], in experiment [2], in [13], in [4], in [6] and in experiment [7] was “inactive” in each case. Also, the Potency result in experiment [8], in experiment [9], in experiment [15], in experiment [10], in [16] and in experiment [11] was “inactive” in each case. Also, in experiment [12], the Potency entry is “inactive”. Moreover, the outcome in experiment [5] and in experiment [14] was inactive.
Take `CC(C)(C)C(=O)OCOP(=O)(COCCn1cnc2c(N)ncnc21)OCOC(=O)C(C)(C)C`: the Potency result in [1], in [2], in [13], in [4], in [9] and in experiment [15] was “inactive” throughout. The Potency entry in [17], in experiment [11] and in experiment [12] was “inactive” in each case. The result in experiment [5] and in [14] was inactive. The Potency in experiment [6] was 10.6 µM (active); in experiment [7], 9.44 µM (active); in [8] it was 2.98 µM (active); in experiment [16], 9.44 µM (active).
As for `C=C(C)C(=O)OCCN(C)C`, the Potency entry in [1], in experiment [2], in experiment [3], in [6], in experiment [7] and in experiment [8] was “inactive” throughout. For the same molecule, the Potency result in [9], in [15], in experiment [10], in experiment [16], in experiment [17] and in experiment [18] was “inactive” throughout. Further, the result in experiment [5] and in experiment [14] was inactive.
Turning to `O=c1[nH]cnc2ccccc12`, the Potency entry in [1], in experiment [2], in experiment [3], in experiment [6], in [7] and in [8] was “inactive” each time. The Potency result in [9], in experiment [10], in [16], in [17], in experiment [18] and in experiment [11] was “inactive” each time. The Potency entry in [12] was “inactive”. Also, the call in [5] and in experiment [14] was inactive.
On to `Cc1ccccn1`, for which the Potency result in experiment [1], in experiment [2], in experiment [13], in experiment [4], in experiment [6] and in experiment [7] was “inactive” in each case. Moreover, the Potency result in experiment [8], in experiment [15], in experiment [10], in [16] and in experiment [17] was “inactive” throughout. The outcome in experiment [5] and in [14] was inactive.
With `CCCCCCCCN(C)C`, the Potency entry in experiment [1], in [2], in experiment [3], in experiment [4], in experiment [6] and in [7] was “inactive” each time. The Potency result in [8], in experiment [10], in experiment [16], in experiment [17], in [18] and in experiment [12] was “inactive” in each case. Further, the molecule was classed as inactive in [5].
For the molecule `CN1CCC[C@@H]1c1cccnc1`, the Potency result in [1], in experiment [2], in [13], in [4], in experiment [6] and in [7] was “inactive” each time. Further, the Potency entry in [8], in experiment [10], in experiment [16] and in experiment [17] was “inactive” in each case. For the same molecule, the molecule was classed as inactive in [5] and in experiment [14].
With `CC(C)(C)c1ccc(S)cc1`, the Potency result in experiment [1], in experiment [2], in experiment [3], in experiment [6], in experiment [7] and in experiment [8] was “inactive” each time. Also, the Potency result in [9], in experiment [10], in experiment [17], in [11] and in experiment [12] was “inactive” in each case. The result in [5] and in experiment [14] was inactive.
Turning to `CN(C)CCCNCCCN`, the Potency entry in experiment [1], in experiment [2], in [3], in [4], in experiment [7] and in experiment [9] was “inactive” each time. The Potency result in [15], in experiment [10], in [17], in [18], in experiment [11] and in [12] was “inactive” throughout. Further, the molecule was called inactive in experiment [5] and in experiment [14]. Also, in experiment [6], the Potency is 27.2 µM (active).
As for `Cl/C(=C\n1cncn1)c1ccc(Cl)cc1Cl`, the Potency result in experiment [1], in experiment [2], in experiment [13], in [4], in experiment [6] and in [7] was “inactive” throughout. Also, the Potency result in experiment [8], in experiment [10], in experiment [16], in experiment [17], in experiment [11] and in experiment [12] was “inactive” throughout. The molecule was classed as inactive in experiment [5] and in experiment [14].
For the molecule `CC(=O)c1ccc2c(c1)[C@H](NC(=O)c1ccc(F)cc1)[C@@H](O)C(C)(C)O2`, the Potency entry in [1], in experiment [2], in [8], in experiment [10], in experiment [11] and in experiment [12] was “inactive” in each case. In addition, the result in experiment [5] and in experiment [14] was inactive.
For `CCOc1ccc(NC(=O)CC(C)=O)cc1`, the Potency entry in experiment [1], in experiment [2], in [6], in [7], in experiment [8] and in experiment [9] was “inactive” in each case. Further, the Potency entry in [15], in experiment [10], in [16] and in experiment [17] was “inactive” each time. The call in [5] and in experiment [14] was inactive.
`CC1(C)CCC(C)(C)c2cc(NC(=O)c3ccc(C(=O)O)cc3)ccc21`: the Potency entry in [1], in experiment [2], in [13], in experiment [4], in [7] and in experiment [8] was “inactive” throughout. In addition, the Potency result in experiment [10], in experiment [17], in experiment [11] and in [12] was “inactive” throughout. Further, the outcome in experiment [5] and in experiment [14] was inactive. Besides, in experiment [15], the Potency was 18.8 µM (active).
